# Calls of active or inactive are those of the source. The calls were made as follows: active = hit-call score of the fitted dose curve at least 0.9, where 1 is the maximum; inactive = score below 0.9.
# Key:
# [1] = ATG_GLI_CIS: Attagene CIS-FACTORIAL HepG2 Assay for human Zinc Finger Protein GLI1 (AID 2282945); conditions: HepG2, Attagene cis-factorial reporter mRNA, GLI element; actives raise or lower the signal
# Procedure, shortened: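 Transiently transfected HepG2 cells report endogenous transcription factor activity via cis-element-driven reporter units. After 24 h compound exposure, reporter mRNA was measured by RT-PCR with capillary electrophoresis; bidirectional fitting against DMSO baseline.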
# [2] = biological target: Bile acid receptor (Homo sapiens) (UniProt Q96RI1); assay: ATG_IR1_CIS: Attagene CIS-FACTORIAL HepG2 Assay for human Nuclear Receptor Subfamily 1 Group H Member 4 (NR1H4), IR1 submotif (AID 2282946); conditions: IR1 reporter transcription, actives raise or lower the signal
# Procedure, shortened: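 HepG2 cells transiently transfected with multiple cis-promoter-driven reporter units to measure endogenous transcription factor activity; 24 h exposure. Reporter mRNA read by RT-PCR, FAM labelling, HpaI digestion and capillary electrophoresis. Bidirectional fit versus DMSO.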
# [3] = ATG_GRE_CIS: Attagene CIS-FACTORIAL HepG2 Assay for human Glucocorticoid Response Elements (GRE) (AID 2282947); conditions: HepG2 GRE cis-reporter, Attagene multiplex mRNA; actives raise or lower the signal
# Procedure, shortened: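 Endogenous transcription factor activity is read through cis-element reporter constructs transiently transfected into HepG2 cells. After 24 h treatment, labelled RT-PCR products are resolved by capillary electrophoresis; DMSO sets baseline for bidirectional curve fitting.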
# [4] = ATG_M_32_CIS: Attagene CIS-FACTORIAL HepG2 Assay for M32 Transcription Factor (Internal Marker) (AID 2282949); conditions: HepG2 Attagene cis-factorial M32 reporter, mRNA; actives raise or lower the signal;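 also: background control marker of the multiplexed CIS panel rather than a real target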
# Procedure, shortened: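 Internal background marker read-out: RT-PCR/capillary electrophoresis fluorescence of reporter transcripts from transiently transfected HepG2 cells after 24 h chemical exposure. Activity fitted bidirectionally relative to DMSO negative control.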
# [5] = ATG_M_06_CIS: Attagene CIS-FACTORIAL HepG2 Assay for M06 Transcription Factor (Internal Marker) (AID 2282950); conditions: HepG2 Attagene CIS-FACTORIAL M06 internal marker reporter; actives raise or lower the signal
# Procedure, shortened: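 Terse: HepG2, transient MRTU transfection (FuGene 6), 24 h dosing; total RNA, oligo(dT) RT, PCR, FAM label, HpaI cut, capillary electrophoresis; bidirectional fit vs DMSO baseline; background-control endpoint.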
# [6] = biological target: Hypoxia-inducible factor 1-alpha (Homo sapiens) (UniProt Q16665); assay: ATG_HIF1a_CIS: Attagene CIS-FACTORIAL HepG2 Assay for human Hypoxia Inducible Factor 1 (HIF1A) (AID 2282951); conditions: HepG2 Attagene cis-factorial HIF1a reporter transcription; actives raise or lower the signal
# Procedure, shortened: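 HepG2, transient cis-reporter library, 24 h dosing. RNA → RT (oligo dT) → PCR → 6-FAM primer extension → HpaI → CE. Bidirectional curve fit vs DMSO.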
# [7] = biological target: Hepatocyte nuclear factor 6 (Homo sapiens) (UniProt Q9UBC0); assay: ATG_HNF6_CIS: Attagene CIS-FACTORIAL HepG2 Assay for human Hepatocyte Nuclear Factor 6 (HNF6) (AID 2282952); conditions: HepG2 Attagene cis-factorial HNF6 reporter transcription; actives raise or lower the signal
# Procedure, shortened: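 Reporter mRNA induction or loss in HepG2 after 24 h exposure; transient cis-MRTU transfection; fragments quantified by capillary electrophoresis; bidirectional analysis, DMSO as negative control.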
# [8] = biological target: Heat shock factor protein 1 (Homo sapiens) (UniProt Q00613); assay: ATG_HSE_CIS: Attagene CIS-FACTORIAL HepG2 Assay for human Heat Shock Transcription Factor 1 (HSE) (AID 2282953); conditions: HepG2 HSE cis-reporter, Attagene RNA transcription; actives raise or lower the signal
# Procedure, shortened: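 Read-out: fluorescence of reporter-specific RT-PCR fragments separated by capillary electrophoresis. HepG2 carrying transfected cis-element reporter units; 24 h dosing; activity fitted in both directions relative to DMSO baseline.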
# [9] = ATG_MRE_CIS: Attagene CIS-FACTORIAL HepG2 Assay for human Metal Responsive Element (MRE) (AID 2282954); conditions: HepG2 MRE cis-reporter transcription, Attagene multiplex; actives raise or lower the signal
# Procedure, shortened: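 Fluorescent reporter fragments separated by capillary electrophoresis give mRNA induction for the MRE unit after 24 h treatment of transfected HepG2 cells. Endogenous transcription-factor activity is read; DMSO serves as negative control and baseline.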
# [10] = ATG_ISRE_CIS: Attagene CIS-FACTORIAL HepG2 Assay for human Interferon Regulatory Factor 1 (IRF1) binding to an Interferon-Stimulated Response Element (ISRE) (AID 2282948); conditions: HepG2 ISRE cis-reporter (Attagene), mRNA transcription readout; actives raise or lower the signal
# Procedure, shortened: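 Cell-based cis-reporter assay; HepG2; 24 h exposure; reporter mRNA by RT-PCR plus capillary electrophoresis fluorescence; activity in either direction scored relative to DMSO.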
# Sequence of Heat shock factor protein 1 (Homo sapiens) (Q00613 whole entry, looked up, the tested form may be a part): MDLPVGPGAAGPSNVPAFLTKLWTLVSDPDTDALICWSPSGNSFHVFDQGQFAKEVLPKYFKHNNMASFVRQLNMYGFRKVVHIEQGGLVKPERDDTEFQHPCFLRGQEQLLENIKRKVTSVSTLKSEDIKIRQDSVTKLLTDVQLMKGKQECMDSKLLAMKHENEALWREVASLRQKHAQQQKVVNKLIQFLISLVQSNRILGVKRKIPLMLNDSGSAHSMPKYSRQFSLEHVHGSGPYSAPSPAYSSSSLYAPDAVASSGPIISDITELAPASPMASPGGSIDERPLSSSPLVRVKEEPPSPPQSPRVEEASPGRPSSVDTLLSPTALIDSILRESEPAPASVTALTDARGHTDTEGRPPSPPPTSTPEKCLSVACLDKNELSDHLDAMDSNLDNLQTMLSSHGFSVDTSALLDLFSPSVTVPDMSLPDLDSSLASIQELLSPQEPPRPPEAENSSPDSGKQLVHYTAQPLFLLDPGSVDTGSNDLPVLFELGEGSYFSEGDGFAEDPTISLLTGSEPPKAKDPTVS
# Sequence of Bile acid receptor (Homo sapiens) (Q96RI1 whole entry, looked up): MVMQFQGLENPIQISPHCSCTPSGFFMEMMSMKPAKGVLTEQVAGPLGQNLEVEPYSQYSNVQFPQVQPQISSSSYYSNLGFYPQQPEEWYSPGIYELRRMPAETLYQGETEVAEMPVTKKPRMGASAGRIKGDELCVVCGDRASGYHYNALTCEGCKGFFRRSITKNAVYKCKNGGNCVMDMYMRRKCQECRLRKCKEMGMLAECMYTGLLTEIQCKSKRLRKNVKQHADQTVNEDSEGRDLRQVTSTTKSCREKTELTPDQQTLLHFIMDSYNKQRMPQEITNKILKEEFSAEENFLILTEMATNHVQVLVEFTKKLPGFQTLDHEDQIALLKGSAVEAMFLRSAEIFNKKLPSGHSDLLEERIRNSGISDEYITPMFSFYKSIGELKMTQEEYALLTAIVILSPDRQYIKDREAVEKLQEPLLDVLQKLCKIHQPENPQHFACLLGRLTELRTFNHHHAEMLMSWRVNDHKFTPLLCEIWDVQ
# Sequence of Hepatocyte nuclear factor 6 (Homo sapiens) (Q9UBC0 whole entry, looked up, the tested form may be a part): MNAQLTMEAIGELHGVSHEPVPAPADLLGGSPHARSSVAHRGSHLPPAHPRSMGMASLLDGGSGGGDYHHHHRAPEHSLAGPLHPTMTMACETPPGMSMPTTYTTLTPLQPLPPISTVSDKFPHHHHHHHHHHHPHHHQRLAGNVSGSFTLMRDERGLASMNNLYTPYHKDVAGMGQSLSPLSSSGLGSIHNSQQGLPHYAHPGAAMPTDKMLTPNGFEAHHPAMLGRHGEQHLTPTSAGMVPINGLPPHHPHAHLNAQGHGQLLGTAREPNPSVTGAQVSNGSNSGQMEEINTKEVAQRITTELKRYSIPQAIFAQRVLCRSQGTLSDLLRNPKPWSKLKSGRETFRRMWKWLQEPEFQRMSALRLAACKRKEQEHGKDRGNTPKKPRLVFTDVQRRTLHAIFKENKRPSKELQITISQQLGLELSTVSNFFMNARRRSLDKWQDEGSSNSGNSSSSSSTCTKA
# Sequence of Hypoxia-inducible factor 1-alpha (Homo sapiens) (Q16665 whole entry, looked up): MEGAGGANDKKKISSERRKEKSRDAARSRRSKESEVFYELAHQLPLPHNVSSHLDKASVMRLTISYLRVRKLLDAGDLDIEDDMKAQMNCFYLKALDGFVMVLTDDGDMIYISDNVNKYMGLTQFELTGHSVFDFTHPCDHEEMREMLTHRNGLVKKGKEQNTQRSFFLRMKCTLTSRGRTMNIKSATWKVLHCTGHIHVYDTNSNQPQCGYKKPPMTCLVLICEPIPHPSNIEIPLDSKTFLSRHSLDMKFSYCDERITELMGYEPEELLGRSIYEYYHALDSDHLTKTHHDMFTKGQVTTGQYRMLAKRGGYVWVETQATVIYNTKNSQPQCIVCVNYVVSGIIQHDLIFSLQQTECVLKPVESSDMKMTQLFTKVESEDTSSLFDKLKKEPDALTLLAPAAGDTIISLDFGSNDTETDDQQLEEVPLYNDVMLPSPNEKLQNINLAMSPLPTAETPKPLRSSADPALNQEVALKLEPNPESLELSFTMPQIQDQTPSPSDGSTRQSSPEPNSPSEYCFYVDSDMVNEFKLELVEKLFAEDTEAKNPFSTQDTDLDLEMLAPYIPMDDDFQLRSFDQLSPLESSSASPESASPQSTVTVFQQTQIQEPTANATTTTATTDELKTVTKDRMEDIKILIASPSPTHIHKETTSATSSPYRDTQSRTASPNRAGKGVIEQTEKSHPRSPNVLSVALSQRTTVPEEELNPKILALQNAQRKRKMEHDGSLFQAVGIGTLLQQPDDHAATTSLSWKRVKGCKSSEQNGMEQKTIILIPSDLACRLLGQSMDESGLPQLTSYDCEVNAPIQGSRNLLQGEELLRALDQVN
Structure (SMILES),outcome [1],outcome [2],outcome [3],outcome [4],outcome [5],outcome [6],outcome [7],outcome [8],outcome [9],outcome [10],AC50 [10],AC50 [8],AC50 [9],AC50 [6],AC50 [2]
O=C(Cl)C(F)(F)C(F)(F)C(F)(F)C(F)(F)C(F)(F)C(F)(F)F,inactive,inactive,inactive,inactive,inactive,inactive,inactive,inactive,inactive,,,,,,
OCC(F)(F)C(F)(F)C(F)(F)C(F)(F)C(F)(F)C(F)(F)CO,inactive,inactive,inactive,inactive,inactive,inactive,inactive,inactive,inactive,inactive,,,,,
CCOC(C=C(C)CCC=C(C)C)OCC,inactive,inactive,inactive,inactive,inactive,inactive,inactive,inactive,inactive,inactive,,,,,
CN1CN(C)CN(C)C1,inactive,inactive,inactive,inactive,inactive,inactive,inactive,,,,74.3 µM (active),160 µM (active),182 µM (active),,
CCCCCCCC/C=C\CCCCCCCC(=O)OCC(O)CO (stereo unspecified),inactive,inactive,inactive,inactive,inactive,,inactive,inactive,inactive,inactive,,,,100 µM (active),
C=C(C)C(=O)OCC(F)(F)C(F)(F)C(F)(F)C(F)F,inactive,inactive,inactive,inactive,inactive,inactive,inactive,inactive,inactive,,,,,,
Cc1cc(O)c(C(C)(C)C)cc1C(C)(C)C,inactive,,inactive,inactive,inactive,inactive,inactive,inactive,,,,,18 µM (active),,2.87 µM (active)
CCCCCCCCCCCCC[N+](C)(C)Cc1ccccc1,inactive,inactive,inactive,inactive,inactive,inactive,inactive,inactive,inactive,,,,,,
COC(=O)c1ccc(C=O)cc1,inactive,inactive,inactive,inactive,inactive,inactive,inactive,inactive,inactive,inactive,,,,,
C=CC(=O)OCCC(F)(F)C(F)(F)C(F)(F)C(F)(F)F,inactive,inactive,inactive,inactive,inactive,inactive,inactive,inactive,inactive,,,,,,
CC(C)(C)c1cc(CCC(=O)OCC(COC(=O)CCc2cc(C(C)(C)C)c(O)c(C(C)(C)C)c2)(COC(=O)CCc2cc(C(C)(C)C)c(O)c(C(C)(C)C)c2)COC(=O)CCc2cc(C(C)(C)C)c(O)c(C(C)(C)C)c2)cc(C(C)(C)C)c1O,inactive,inactive,inactive,inactive,inactive,inactive,inactive,inactive,inactive,inactive,,,,,
CN(N=O)C(=O)N[C@@H]1[C@@H](O)[C@H](O)[C@@H](CO)O[C@@H]1O,inactive,inactive,inactive,inactive,inactive,inactive,inactive,inactive,inactive,inactive,,,,,
Cc1ccc(O)cn1,inactive,inactive,inactive,inactive,inactive,inactive,inactive,inactive,inactive,inactive,,,,,
O=C1c2ccccc2C(=O)c2c(Cl)cccc21,inactive,inactive,inactive,inactive,inactive,inactive,inactive,inactive,inactive,inactive,,,,,
Cc1cc(=O)[nH]c(C(C)C)n1,inactive,inactive,inactive,inactive,inactive,inactive,inactive,inactive,inactive,,,,,,
OCC(O)CC(F)(F)C(F)(F)C(F)(F)C(F)(F)C(F)(F)C(F)(F)C(F)(F)C(F)(F)F (stereo unspecified),inactive,inactive,inactive,inactive,inactive,inactive,inactive,inactive,inactive,,,,,,
CC(=O)CCC(C)C,inactive,inactive,inactive,inactive,inactive,inactive,inactive,inactive,inactive,,,,,,
O=S(=O)(Cl)C(F)(F)C(F)(F)C(F)(F)C(F)(F)C(F)(F)C(F)(F)C(F)(F)C(F)(F)F,inactive,inactive,inactive,inactive,inactive,inactive,inactive,inactive,inactive,inactive,,,,,
CC(C)CC=C(C=O)c1ccccc1,inactive,inactive,inactive,inactive,inactive,inactive,inactive,inactive,inactive,,,,,,
CCOCOCC,inactive,inactive,inactive,inactive,inactive,inactive,inactive,inactive,inactive,inactive,,,,,
FC(F)(F)C(F)(F)C(F)(F)C(F)(F)C(F)(F)C(F)(F)CC[Si](Cl)(Cl)Cl,inactive,inactive,inactive,inactive,inactive,inactive,inactive,inactive,inactive,inactive,,,,,
CCN(CCO)S(=O)(=O)C(F)(F)C(F)(F)C(F)(F)C(F)(F)C(F)(F)C(F)(F)C(F)(F)C(F)(F)F,inactive,inactive,inactive,inactive,inactive,inactive,inactive,inactive,inactive,inactive,,,,,
